High-throughput results as filed in PubChem BioAssay.
In the library only some 6.1% were active in any assay of this set; here they are far more common.
D3 antag: qHTS of D3 Dopamine Receptor Antagonist: qHTS. D(3) dopamine receptor (Homo sapiens), P35462. D3R cells, DiscoveRx beta-arrestin luminescence, antagonist mode; stronger effect = lower value. max response, negative = inhibition, %. actives 2.5% (n = 360,000). AID 652054, 2013; in the data active means max response below about -50%; inconclusive means no clear call, values can overlap the other calls; further: on the % scale 0 is the no-effect control and ±100 the full control effect
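Cells plated overnight at 1500 cells/well, then exposed to library compounds with dopamine controls for 90 minutes at 37 degrees C. DiscoveRx reagent added for 30–60 minutes at room temperature; luminescence read, quantitative HTS format.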
D1 PAM: Potentiators of Human D1 Dopamine Receptor: qHTS | potentiation, % at 10 µM | D(1A) dopamine receptor (Homo sapiens), P21728 | HEK293 TREx D1 cells, calcium flux, dopamine EC20 potentiation | actives 0.036% (n = 360,000); in the data active means potentiation above about 30%; further: 0% is about no effect
Target sequence (P21728 whole entry, looked up): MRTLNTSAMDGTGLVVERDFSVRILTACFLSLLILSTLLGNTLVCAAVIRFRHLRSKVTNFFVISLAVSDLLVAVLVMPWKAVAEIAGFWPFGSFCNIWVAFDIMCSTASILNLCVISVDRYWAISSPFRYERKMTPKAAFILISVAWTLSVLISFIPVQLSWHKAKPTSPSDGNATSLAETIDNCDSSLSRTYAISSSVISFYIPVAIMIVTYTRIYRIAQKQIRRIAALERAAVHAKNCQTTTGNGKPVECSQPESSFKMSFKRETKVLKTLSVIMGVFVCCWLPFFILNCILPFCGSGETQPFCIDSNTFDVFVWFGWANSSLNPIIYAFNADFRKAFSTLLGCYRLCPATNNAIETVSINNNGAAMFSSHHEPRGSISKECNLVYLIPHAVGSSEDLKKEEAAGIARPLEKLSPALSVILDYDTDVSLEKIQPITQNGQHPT
D1 ag: Allosteric Agonists of the Human D1 Dopamine Receptor: qHTS; activation, % at 2 µM; actives 1% (n = 360,000); D(1A) dopamine receptor (Homo sapiens), P21728; HEK293 T-REx D1 cells, calcium flux, agonist mode; AID 504660, 2011; in the data active means activation above about 30%; further: 0% is about no effect
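Agonism was scored from calcium flux recorded over 180 s (1 read/s) after pintool compound addition, following a 10-cycle baseline. Cells were inducible force-coupled HEK293 TREx D1, plated overnight at 30 C and loaded with no-wash calcium dye.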
D1 antagonist: Antagonist of Human D 1 Dopamine Receptor: qHTS | activity change, negative = inhibition, % at 10 µM | actives 3.2% (n = 360,000) | AID 504652, 2011 | HEK293 TREx D1 cells, calcium flux, dopamine EC80; stronger effect = lower value; in the data active means activity change below about -30%; further: on the % scale 0 is the no-effect control and ±100 the full control effect
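Inducible Hek293 Trex D1 cells (tetracycline, overnight, 30 C). Calcium dye 30–90 min RT. Antagonist mode: EC80 dopamine added after 180 s compound read.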
DRD3 agonist: qHTS of D3 Dopamine Receptor Agonist: qHTS; actives 0.58% (n = 410,000); D(3) dopamine receptor (Homo sapiens), P35462; max activation, %; D3R DiscoveRx beta-arrestin cells, luminescence, 90 min; in the data active means max activation above about 30%; further: 0% is about no effect
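Cells at 1500/well, incubated overnight, then treated with pinned compounds (dopamine as control) for 90 min at 37 degrees C. DiscoveRx reagent added for 30 - 60 minutes at room temperature; luminescence read.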
* = called active by the depositor; u = inconclusive; x = no result given.

SMILES | D3 antag | D1 PAM | D1 ag | D1 antagonist | DRD3 agonist
COc1cccc(NC(=O)CN(C)C(=O)CNC(=O)c2ccccc2F)c1 | 8 | -1 | 1 | -33* | 7
O=C(COc1ccc(Cl)cc1Cl)N/N=C/c1ccc[nH]1 | -1 | -5 | 1 | -8 | -2
CCOC(=O)Cc1csc(NC(=O)C(C)c2ccc([N+](=O)[O-])cc2)n1 (configuration not stated) | 6 | -5 | 58* | -38* | -1
Cc1cc(=O)[nH]c(SCC(=O)Nc2cccc(C(F)(F)F)c2)n1 | -22 | 0 | 2 | -32* | -2
CCn1nccc1C(=O)Nc1nc2ccccc2n1CCN1CCCCC1 | -87* | -10 | 1 | 1 | -6
COc1cccc(N2CCN(C(C)C(=O)NC34CC5CC(CC(C5)C3)C4)CC2)c1 (configuration not stated) | -53* | -1 | 3 | 11 | -22
Cc1cc(Br)ccc1NC(=O)CNC(=O)CN1C(=O)NC2(CCCCCC2)C1=O | -22 | -8 | 0 | -4 | -8
O=C(COC(=O)COc1ccc(Cl)cc1)NC1CCCC1 | -14 | 2 | 4 | -33* | -4
CCOC(=O)c1cnc2cc(-c3ccc(OCC)cc3)nn2c1-c1ccccc1 | x | -2 | 5 | 0 | 36*
Cc1nc2ccccn2c1C(=O)NC1CCCc2ccccc21 (configuration not stated) | 37 | -7 | 6 | -34* | 1
Cc1ccc(NC(=O)c2c(C)oc3ccc(O)c(CN4CCCCCC4)c23)c(C)c1 | x | 1 | 9 | 16 | -11
Cc1ccc(Cl)c(OCCN2CCc3ccccc3C2)c1 | -60* | -22 | 0 | -40* | 7
S=c1[nH]nc(-c2cccnc2)n1/N=C/c1ccccc1 | -25 | 0 | 1 | -21 | 5
COc1cc(C)ccc1OCC(=O)OCC(=O)c1[nH]c(C)c(C(C)=O)c1C | -3 | x | x | x | 1
COc1ccc(Br)c2c1-c1nc(NC(=O)c3cccc(C)c3)sc1C2 | x | -1 | 2 | -16 | -5
COc1ccc(-n2nnnc2S(=O)(=O)CC(=O)N2CCCCC2)cc1 | -98* | x | 6 | -6 | -9
COc1ccc(NC(=O)Cn2ncc(Cl)c(Cl)c2=O)cc1S(=O)(=O)N1CCOCC1 | 0 | -12 | 0 | -40* | 3
COc1cccc(NC(=O)c2oc3ccccc3c2NC(=O)c2ccc(OC(C)C)cc2)c1 | x | -1 | 50* | -16 | -1
CC(CNC(=O)Cn1ccc2cc(S(=O)(=O)N3CCCCCC3)ccc21)c1ccccc1 (configuration not stated) | x | 0 | 14 | -6 | -24
C/C(=N\O)c1ccc(OCC(=O)N2CCCCC2)cc1 | x | x | x | x | -10
COC(=O)c1ccc(NC(=O)c2c(NCc3ccc(OC)c(OC)c3)sc3c2CCCC3)cc1 | x | -9 | 2 | 3 | -13
CCc1ccc(NC(=O)CC2C(=O)N(c3ccc(Cl)cc3)C(=O)N2Cc2cccs2)cc1 (configuration not stated) | x | -3 | 8 | -13 | 43*
CC1=C(C(=O)Nc2ccc(C)cc2C)C(c2cc(Br)ccc2F)n2ncc(C(=O)Nc3ccc(C)cc3)c2N1 (configuration not stated) | x | -1 | 4 | 1 | 4
COc1ccc(S(=O)(=O)N(CC(=O)Nc2cccc(C(F)(F)F)c2)c2ccc(C)cc2)cc1 | x | 1 | 11 | 2 | -15
Cc1nn(-c2ccccc2)c2c1N(CCCC(=O)NC(C)c1ccccc1)C(=O)CS2 (configuration not stated) | x | -6 | 1 | -2 | -10
SMILES | D3 antag | D1 PAM | D1 ag | D1 antagonist | DRD3 agonist
CCOc1ccccc1C(=O)NC1CC2CCCC(C1)N2Cc1ccc(C)cc1 (configuration not stated) | -80* | -12 | 3 | -51* | -12
O=C(Cn1c(=O)n(Cc2nc(-c3ccccc3)no2)c(=O)c2cc3c(cc21)OCO3)Nc1ccc(Cl)cc1 | x | -1 | 7 | -3 | 5
Cc1nc(S(=O)(=O)N2CCN(c3cccc(Cl)c3)CC2)cn1C | x | -2 | 3 | 1 | -8
CN1CCN(c2ccc([N+](=O)[O-])c(-n3nc(-c4ccccc4)c4ccccc4c3=O)c2)CC1 | -53* | -6 | 0 | -15 | 2
Cc1ccc(NC(=O)Cn2c(=O)nc(-c3ccccc3F)c3cc(Cl)ccc32)c(Br)c1 | x | 3 | 1 | -15 | -8
CC(=O)c1ccc(NC(=O)COc2ccccc2C(=O)Nc2ccc(C)cn2)cc1 | 4 | -4 | -2 | x | 3
c1ccc(C2(Cn3ccc4ccccc43)OCCO2)cc1 | 27 | -6 | 1 | -5 | 71*
O=C(c1ccc(-c2ccccc2)cc1)C1CCCN(C(=O)Cn2cncn2)C1 (configuration not stated) | 10 | 0 | 4 | 8 | -12
CCOCCc1nn2c(=O)cc(COC(=O)c3ccco3)nc2s1 | x | -3 | 2 | -23 | 2
Cc1ccc(CNC(=O)c2cccc3c2C(=O)c2ccc(N4CCOCC4)cc2S3(=O)=O)cc1 | 28 | -3 | 49* | x | 26
CCC1(c2ccccc2)NC(=O)N(CC(=O)N(CC(=O)Nc2ccccc2C(F)(F)F)Cc2ccco2)C1=O (configuration not stated) | -1 | 1 | 44* | -13 | 7
CCOc1ccc(NC(=O)CN(C)C(=O)c2ccc(N3CCCC3)c([N+](=O)[O-])c2)cc1OCC | -60* | -16 | 0 | -20 | -6
CC(C)(C)C1=CC(=Nc2ccccc2N)C=C(C(C)(C)C)C1=O | -51* | 9 | 2 | -20 | -3
Brc1cccc(OCCn2ccnc2)c1 | -65* | 2 | 4 | 3 | -3
C[C@@H]1CN([C@H](C)CO)C(=O)c2cc(NC(=O)Nc3ccc4c(c3)OCO4)ccc2O[C@H]1CN(C)Cc1ccncc1 | 4 | x | x | x | 32*
COc1ccc(-c2cc(C(=O)Nc3cccc(O)c3)on2)cc1OC | x | 1 | 1 | 8 | 6
COc1cccc(OCc2ccc(Cn3nc(NC(=O)NCCc4ccc(OC)c(OC)c4)c4ccccc43)cc2)c1 | -108* | x | x | x | -22
COC(=O)C1=C(C)Nc2ncnn2C1c1ccc(OCc2ccccc2)cc1 (configuration not stated) | 6 | -5 | 4 | -38* | 3
CCc1ccc(Cn2c(CNS(=O)(=O)c3ccc(F)c(Cl)c3)nc3cccnc32)cc1 | x | -3 | 5 | -9 | 15
CN(C1CCCCC1)S(=O)(=O)c1ccc(F)c(C(=O)Nc2ccc(C(F)(F)F)cc2)c1 | x | 1 | 2 | -1 | 1
Cc1c(C(=O)Nc2ccc(Oc3ccccc3)cc2)sc2nc3n(c(=O)c12)CCC3 | -23 | -4 | 8 | -51* | 16
CCN1C(=O)c2ccccc2S(=O)c2ccc(C(=O)NCc3ccc(C)cc3)cc21 (configuration not stated) | x | 2 | 1 | -7 | -19
CCN(CC)c1cc2c(cc1F)c(=O)c(S(=O)(=O)c1ccc(OC)cc1)cn2Cc1ccccc1 | x | -1 | 11 | 6 | -7
Cc1cccc(-c2nc(NCCCN3CCOCC3)c3ccccc3n2)c1 | 4 | 3 | 50* | -7 | -7
O=C(NCc1ccccc1Cl)c1ccc(NC(=O)N2CCCCc3ccccc32)cc1 | x | 1 | 3 | -2 | -2
